Hits are enriched below; roughly 3.5% of the tested compounds scored in any of these assays.
M1 PAM: human CHRM1 positive allosteric modulation; CHO-K1 hM1, Fluo-8 calcium fluorescence, ACh EC20; 0% = ACh EC20, 100% = maximal ACh; 0.088% of 360,000 active; activation, % at 3 µM; P11229; in the data active means activation above about 19%, passing the limit was not always enough
Target sequence (P11229 whole entry, looked up): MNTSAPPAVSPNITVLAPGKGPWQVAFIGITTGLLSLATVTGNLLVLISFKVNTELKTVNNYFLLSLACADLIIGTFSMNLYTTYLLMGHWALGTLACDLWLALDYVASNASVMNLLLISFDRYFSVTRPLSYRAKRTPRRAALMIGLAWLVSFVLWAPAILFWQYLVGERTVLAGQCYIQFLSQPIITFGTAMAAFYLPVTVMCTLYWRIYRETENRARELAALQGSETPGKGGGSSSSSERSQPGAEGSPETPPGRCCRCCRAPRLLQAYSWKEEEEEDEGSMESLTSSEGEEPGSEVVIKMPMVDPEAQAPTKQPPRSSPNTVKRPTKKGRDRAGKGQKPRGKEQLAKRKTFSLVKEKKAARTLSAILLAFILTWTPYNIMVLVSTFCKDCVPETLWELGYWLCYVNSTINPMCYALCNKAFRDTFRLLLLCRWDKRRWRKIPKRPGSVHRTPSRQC
M1 antag: blocks human M1 muscarinic receptor | 1.3% of 360,000 active | inhibition, % at 3 µM | CHO-K1 hM1, Fluo-8 calcium fluorescence, ACh EC80 antagonist | P11229;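 active means percent inhibition above its own plate's cutoff, namely the mean of that plate's compound wells plus 3 SD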;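 further: peak over basal fluorescence ratio during 140 s after agonist addition; 0% = ACh EC80 plus DMSO and 100% = DMSO alone without agonist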
M1 ag: agonists of human M1 muscarinic receptor; CHO-K1 hM1, Fluo-8 calcium fluorescence, agonist mode; 0% DMSO, 100% acetylcholine EC100; P11229; 0.33% of 360,000 active; activation, % at 3 µM;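 active means activation above the run's mean compound activation plus 3 SD, cut at about 16% in these data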;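 further: peak over basal fluorescence ratio within a 140 s kinetic read after compound addition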
Myeloid diff MLP: compounds promoting myeloid differentiation. calls only at 10 µM. ER-HoxA9 myeloid progenitors, lysozyme-GFP differentiation, flow cytometry. 1% of 360,000 active;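 active means normalized GFP-positive differentiation at or above the plate's own cutoff, the solvent-only control mean plus 3 SD; inconclusive means no clear call, values can overlap the other calls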;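 further: cells exposed to compound for four days before flow analysis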
ATG4B inh: ATG4B (human) cysteine protease inhibition. Q9Y4P1. ATG4B cleavage of LC3-PLA2, NBD-HPC fluorescence, 1 h. inhibition, % at 8.33 µM. 0.51% of 340,000 active; in the data active means inhibition above about 40%
SKN-1 inh: inhibitors of C. elegans SKN-1. inhibition, % at 21.8 µM. C. elegans VP596 Pgst-4::GFP/RFP ratio, acrylamide-induced, 24 h. 0.49% of 360,000 active. AID 624304;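 active means interference check ratio from 0.5 to 1.5 plus GFP to RFP signal ratio inhibition reaching or exceeding a fixed threshold, cut at about 30% in these data, passing the limit was not always enough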
* marks the source's active call; other numbers are inactive results.

How did CCOC(=O)c1ccc(NC(=O)c2ccc(CN3CCc4ccccc4C3)cc2)cc1 do in these assays?
M1 PAM: -24.8; M1 antag: 29.6; M1 ag: -5.4; Myeloid diff MLP: inactive; ATG4B inh: -5.2; SKN-1 inh: 2.9

What do the screens show for `CCN1CCN(c2ccc(S(=O)(=O)N3CCOCC3)cc2NC(=O)c2ccccc2OC(F)F)CC1`?
M1 PAM: 3.5; M1 antag: -5.0; M1 ag: 20.2*; Myeloid diff MLP: inactive; ATG4B inh: -6.2; SKN-1 inh: -23.1

How did O=C(COC(=O)CNC(=O)c1ccccc1Cl)Nc1ccccc1Cl do in these assays?
M1 PAM: 16.5; M1 antag: -13.4; M1 ag: 3.0; Myeloid diff MLP: inactive; ATG4B inh: 3.3; SKN-1 inh: 9.9

Results for CCN1CCN(c2ccc(S(=O)(=O)N3CCOCC3)cc2NC(=O)c2ccc(Cl)cc2Cl)CC1 ?
M1 PAM: 6.0; M1 antag: -7.1; M1 ag: -6.1; Myeloid diff MLP: inactive; ATG4B inh: -9.8; SKN-1 inh: 8.5

How did CC(C)n1cc(C(=O)c2ccccc2O)cc(C#N)c1=O do in these assays?
M1 PAM: 16.2; M1 antag: -13.4; M1 ag: -0.6; Myeloid diff MLP: inactive; ATG4B inh: 10.3; SKN-1 inh: -1.2

Results for Cc1ccccc1-c1noc(-c2cccs2)n1 ?
M1 PAM: 1.2; M1 antag: 1.5; M1 ag: -1.2; Myeloid diff MLP: inactive; ATG4B inh: 3.7; SKN-1 inh: 87.7*

How did COc1ccc(Br)cc1/C(C)=N/NC1=NCCN1 do in these assays?
M1 PAM: -14.4; M1 antag: 79.4*; M1 ag: 68.2*; Myeloid diff MLP: inactive; ATG4B inh: -2.8; SKN-1 inh: 4.7

Results for COc1cc(CNc2ccc(N3CCCC3)cc2)cc(Cl)c1OC ?
M1 PAM: -3.8; M1 antag: 8.8; M1 ag: -4.5; Myeloid diff MLP: active; ATG4B inh: 2.7; SKN-1 inh: 5.7

What do the screens show for `Nc1c(C(=O)Nc2ccc(S(=O)(=O)N3CCCC3)cc2)sc2nc3ccc(OC(F)(F)F)cc3cc12`?
M1 PAM: 2.5; M1 antag: 5.6; M1 ag: -1.4; Myeloid diff MLP: inactive; ATG4B inh: -4.1; SKN-1 inh: 21.3

Results for O=C1CCCCC(=O)N(c2ccccc2)c2ccccc21 ?
M1 PAM: 2.5; M1 antag: 4.5; M1 ag: -4.8; Myeloid diff MLP: active; ATG4B inh: -1.5; SKN-1 inh: -12.8

Results for COc1cc2c3nnc(-c4ccccc4)c-3cn(Cc3ccccc3F)c2cc1OC ?
ATG4B inh: -10.2

How did Cc1cc(N2CCCC2)c(F)cc1/C=C\[N+](=O)[O-] do in these assays?
M1 PAM: 9.0; M1 antag: 19.9; M1 ag: 28.1*; Myeloid diff MLP: inconclusive; ATG4B inh: 3.7; SKN-1 inh: -2.5

How did CS(=O)(=O)c1ccc2nc(NC(=O)c3ccccc3)sc2c1 do in these assays?
M1 PAM: 8.4; M1 antag: -12.8; M1 ag: -4.8; Myeloid diff MLP: inactive; ATG4B inh: 1.5; SKN-1 inh: 8.2

How did Cc1cccc(N2C(=O)c3cccc4cccc(c34)C2=O)c1 do in these assays?
M1 PAM: 11.4; M1 antag: -16.0; M1 ag: -1.3; Myeloid diff MLP: inactive; ATG4B inh: 0.0; SKN-1 inh: 9.8

What do the screens show for `COc1cc(/C=N/n2c(=S)[nH]nc(C)c2=O)cc([N+](=O)[O-])c1O`?
M1 PAM: -8.1; M1 antag: 16.0; M1 ag: -5.4; Myeloid diff MLP: inactive; ATG4B inh: 7.5; SKN-1 inh: 0.1

What do the screens show for `CC(=O)N1CCN(C(=O)CSc2ncnc3sc(C)c(C)c23)CC1`?
M1 PAM: 1.5; M1 antag: 1.7; M1 ag: -1.9; Myeloid diff MLP: inactive; ATG4B inh: 1.5; SKN-1 inh: 4.3

How did CC(C)CCN1C(=O)CC(NNC(=O)c2ccc(S(=O)(=O)N3CCCC3)cc2)C1=O (stereo not drawn) do in these assays?
M1 PAM: -0.4; M1 antag: 7.7; M1 ag: -4.2; Myeloid diff MLP: inactive; ATG4B inh: -4.4; SKN-1 inh: 5.5

High-throughput results deposited in PubChem BioAssay by several laboratories.
